Assay results: PubChem BioAssay (EPA / NIEHS)
Results filed as inconclusive are left out. Active and inactive are the calls of the source. Rule for the calls, unless noted: active = hit-call score of the fitted dose curve at least 0.9, where 1 is the maximum; inconclusive = response in the unintended direction; inactive = score below 0.9.

Assays:
[1] = CCTE_Deisenroth_AIME_384WELL_CTox_Active: Cytotoxicity Assessment (CTOX) in CCTE's 384-well Estrogen Receptor Transactivation Assay with AIME metabolic competence (metabolism positive), Deisenroth Lab (AID 2284037);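 note: chemicals first conditioned 2 h by alginate-bound induced rat liver S9 before cells; activity means signal loss indicating cell death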
Summary of the method: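 Cytotoxicity in VM7Luc4E2 breast cells, 24 hour, measured as protease-substrate fluorescence loss, after 2-hour metabolic conditioning with induced rat hepatic S9 in alginate microspheres. Concentrations 0.002 - 200 uM, 10 points, bidirectional fitting.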

[2] = CCTE_Deisenroth_AIME_384WELL_CTox_Inactive: Cytotoxicity Assessment (CTOX) in CCTE's 384-well Estrogen Receptor Transactivation Assay without AIME metabolic competence (metabolism negative), Deisenroth Lab (AID 2284039);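 note: cell viability via live-cell protease substrate cleaved to fluorescent probe; cells exposed 24 h to medium preincubated 2 h with alginate-water beads without S9; loss of fluorescence signal means loss of viability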
Summary of the method: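 Fluorescent protease-substrate viability readout after 24 h exposure of VM7Luc4E2 cells to conditioned medium. Chemicals (0.002–200 uM) first sat 2 h over alginate-water beads, no S9. Data fitted bidirectionally, loss of signal meaning viability loss.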

[3] = target: Estrogen receptor (Homo sapiens) (UniProt P03372); test: CCTE_Deisenroth_AIME_384WELL_LUC_Inactive: CCTE's 384-well Estrogen Receptor Transactivation Assay without AIME metabolic competence (ERTA luciferase; metabolism negative), Deisenroth Lab (AID 2284038);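 note: VM7Luc4E2 breast cells given medium preincubated 2 h with S9-free microspheres; hits raise estrogen receptor luciferase signal so potencies reflect agonists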
Sequence of Estrogen receptor (Homo sapiens) (P03372 whole entry, looked up): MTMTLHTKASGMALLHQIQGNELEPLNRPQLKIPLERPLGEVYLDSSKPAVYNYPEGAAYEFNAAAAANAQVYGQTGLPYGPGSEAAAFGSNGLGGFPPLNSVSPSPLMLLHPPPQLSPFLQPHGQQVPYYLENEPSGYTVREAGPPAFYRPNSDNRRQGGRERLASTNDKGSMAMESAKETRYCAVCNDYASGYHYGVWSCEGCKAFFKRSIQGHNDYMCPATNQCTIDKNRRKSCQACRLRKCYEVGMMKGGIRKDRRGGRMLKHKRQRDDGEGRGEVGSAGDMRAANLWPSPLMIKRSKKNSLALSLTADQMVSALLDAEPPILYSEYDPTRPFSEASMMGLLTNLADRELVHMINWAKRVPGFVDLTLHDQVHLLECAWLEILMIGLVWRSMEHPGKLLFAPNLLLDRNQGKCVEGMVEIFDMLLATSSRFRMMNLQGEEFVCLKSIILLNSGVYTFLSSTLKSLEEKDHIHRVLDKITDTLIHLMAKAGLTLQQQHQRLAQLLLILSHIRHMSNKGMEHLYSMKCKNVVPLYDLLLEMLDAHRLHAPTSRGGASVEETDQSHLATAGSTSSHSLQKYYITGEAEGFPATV
Summary of the method: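 Chemicals (10-point series, 0.002 - 200 uM) were incubated 2 hours with alginate-water microsphere lids lacking S9, then the conditioned medium was transferred to VM7Luc4E2 breast cells for 24 hour. Luciferase induction was read by bioluminescence, fitted upward relative to 17beta-estradiol.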

[4] = target: Estrogen receptor (Homo sapiens) (UniProt P03372); test: CCTE_Deisenroth_AIME_384WELL_LUC_Shift: CCTE's 384-well Estrogen Receptor Transactivation Assay with AIME metabolic competence data shift (ERTA luciferase; difference in metabolism positive and negative), Deisenroth Lab (AID 2284041; active = hit-call score of the fitted dose curve at least 0.9, where 1 is the maximum; inactive = score below 0.9;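 note: shift is response with S9 minus without S9 so positive means metabolism raised ER signal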)
Summary of the method: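 Test chemicals (0.002–200 uM, 10-point) were pre-incubated 2 h with alginate microspheres containing phenobarbital/beta-naphthoflavone-induced male Sprague Dawley rat liver S9 or water, then medium was transferred to VM7Luc4E2 cells for 24 h luciferase readout; shift = S9-positive minus S9-negative normalized response.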

[5] = CCTE_Shafer_MEA_dev_active_electrodes_number: CCTE's Neural Network Formation Assay for Number of Active Electrodes, Shafer Lab (AID 2284040);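 for AC50: potency for loss of active electrodes versus DMSO so lower counts are hits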
Summary of the method: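 Rat cortical primary cultures, 1.5 x 10^5 cells/well, PEI-coated MEA, laminin drop. Continuous exposure DIV 0–12; full media/compound change DIV 5, 9. Readout: electrodes with mean firing ≥5 spikes/min; AUC across days; loss vs DMSO.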

[6] = CCTE_Shafer_MEA_dev_bursting_electrodes_number: CCTE's Neural Network Formation Assay for Number of Bursting Electrodes, Shafer Lab (AID 2284043);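 for AC50: potency is for loss of bursting electrodes relative to DMSO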
Summary of the method: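 Read-out is the per-well number of electrodes bursting at least once every 2 minutes, recorded on days 5, 7, 9 and 12 and collapsed by trapezoidal area under the curve. Cultures were primary rat cortical neurons on MEA plates, treated continuously from plating.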

[7] = CCTE_Shafer_MEA_dev_per_burst_interspike_interval: CCTE's Neural Network Formation Assay for Burst Interspike Interval, Shafer Lab (AID 2284044; active = hit-call score of the fitted dose curve at least 0.9, where 1 is the maximum; inactive = score below 0.9;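 note: mean spike spacing inside bursts as AUC over recordings on days 5 7 9 12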;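 for AC50: potency for a decrease of within-burst interspike interval below DMSO level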)
Summary of the method: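 Neurons from rat cortex plated onto PEI-coated MEA wells with laminin […] at 1.5 x 10^5 cells/well, then treated from day 0. Media and compound fully replaced on DIV 5 and 9. Extracellular spontaneous firing recorded four times; interspike interval per burst summarised as AUC.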

[8] = CCTE_Shafer_MEA_dev_burst_duration_mean: CCTE's Neural Network Formation Assay for Mean Burst Duration, Shafer Lab (AID 2284045; active = hit-call score of the fitted dose curve at least 0.9, where 1 is the maximum; inactive = score below 0.9)
Summary of the method: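 Read-out: average first-to-last-spike interval within single-electrode bursts, averaged over bursting electrodes per well, then summarised as area under the curve across days 5, 7, 9 and 12. Developing rat cortical networks were exposed from day 0.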

[9] = CCTE_Shafer_MEA_dev_interburst_interval_mean: CCTE's Neural Network Formation Assay for Mean Interburst Interval, Shafer Lab (AID 2284046; active = hit-call score of the fitted dose curve at least 0.9, where 1 is the maximum; inactive = score below 0.9;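 note: well-mean interburst interval of bursting electrodes as AUC over four recording days; curve fitted for decrease in interburst interval relative to DMSO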)
Summary of the method: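 Primary rat cortical neurons on PEI-coated 48-well MEA plates (laminin added with cells at plating) (16 electrodes/well), exposed from plating day 0 with renewal at DIV 5 and 9. Mean inter-burst interval averaged over bursting electrodes, AUC across days 5, 7, 9, 12; DMSO baseline.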

[10] = CCTE_Shafer_MEA_dev_inter_network_spike_interval_mean: CCTE's Neural Network Formation Assay for Mean Inter-network Spike Interval, Shafer Lab (AID 2284047; active = hit-call score of the fitted dose curve at least 0.9, where 1 is the maximum; inactive = score below 0.9;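 for AC50: potency for a decrease in mean inter-network spike interval below DMSO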)
Summary of the method: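 Mean time between consecutive network-spike peaks, recorded extracellularly (adaptive spike detection) on DIV 5, 7, 9 and 12, summarized as trapezoidal AUC. Rat cortical cultures on MEAs dosed continuously days 0–12, re-dosed at feeds; loss-of-signal fit relative to DMSO.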

[11] = CCTE_Shafer_MEA_dev_network_spike_peak: CCTE's Neural Network Formation Assay for Mean Number of Electrodes in Network Spike, Shafer Lab (AID 2284049; active = hit-call score of the fitted dose curve at least 0.9, where 1 is the maximum; inactive = score below 0.9;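 for AC50: fitted for loss of signal meaning fewer electrodes in network spikes than DMSO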)
Summary of the method: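 Rat cortical primary culture, 1.5 x 10^5 cells/well, 48-well MEA (16 electrodes/well). Dosing day 0 through DIV 12, full media/compound exchange DIV 5, 9. AxIS adaptive spike detection; AUC over days 5/7/9/12; loss-of-signal vs DMSO.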

[12] = CCTE_Shafer_MEA_dev_spike_duration_mean: CCTE's Neural Network Formation Assay for Mean Spike Duration, Shafer Lab (AID 2284051; active = hit-call score of the fitted dose curve at least 0.9, where 1 is the maximum; inactive = score below 0.9;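 note: mean network spike duration pooled as area under curve over DIV 5 to 12 recordings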;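 for AC50: potency for a decrease in mean network spike duration versus DMSO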)
Summary of the method: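 Spontaneous activity was recorded on days 5, 7, 9 and 12 from rat cortical cultures grown on microelectrode arrays and dosed continuously from day 0, with media and compound renewed after the DIV 5 and 9 recordings. Network-spike duration was collapsed by area under the curve.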

[13] = CCTE_Shafer_MEA_dev_network_spike_duration_std: CCTE's Neural Network Formation Assay for Standard Deviation of Network Spike Duration, Shafer Lab (AID 2284052; active = hit-call score of the fitted dose curve at least 0.9, where 1 is the maximum; inactive = score below 0.9;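 note: hits are decreases in network spike duration SD versus DMSO vehicle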)
Summary of the method: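 Network spike duration variability was collapsed across recordings on days 5, 7, 9 and 12 by trapezoidal area-under-curve and fitted downward against DMSO. Cultures were rat cortical neurons on PEI-coated MEA plates, dosed continuously from plating, refed with compound DIV 5/9.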

[14] = CCTE_Shafer_MEA_dev_per_network_spike_spike_percent: CCTE's Neural Network Formation Assay for Percent of Spikes in a Network Spike, Shafer Lab (AID 2284054; active = hit-call score of the fitted dose curve at least 0.9, where 1 is the maximum; inactive = score below 0.9)
Summary of the method: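 Rat primary cortical cultures, 1.5 x 10^5 cells/well on MEA. Continuous compound exposure d0–12, medium/compound renewed DIV 5, 9. Network-spike spike % (0.05 s peak window), AUC over 4 recordings, DMSO baseline.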

[15] = test system: DIO2 (gene 1734); test: CCTE_GLTED_hDIO2: CCTE's human Deiodinase 2 (DIO2) Inhibition Assay, Great Lakes Toxicology and Ecology Division (GLTED) Lab (AID 2284050)
Summary of the method: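 Cell-free human DIO2 enzyme was incubated with test chemical for 3 h; iodide liberated from substrate was then quantified by the Sandell-Kolthoff reaction (absorbance), run in triplicate. Loss of signal versus DMSO baseline indicated inhibition.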

[16] = test system: DIO3 (gene 1735); test: CCTE_GLTED_hDIO3: CCTE's human Deiodinase 3 (DIO3) Inhibition Assay, Great Lakes Toxicology and Ecology Division (GLTED) Lab (AID 2284055);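 note: potency is for inhibition seen as loss of released iodide signal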
Summary of the method: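 Cell-free assay with human DIO3 enzyme produced by adenovirus expression; enzyme incubated with test chemical for 3 hours. Liberated iodide then measured by Sandell-Kolthoff absorbance; loss of signal versus DMSO baseline indicates inhibition, run in triplicate.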

[17] = CCTE_Shafer_MEA_dev_LDH: CCTE's Lactate Dehydrogenase Assay for Cytotoxicity in the Neural Network Formation Assay, Shafer Lab (AID 2284068);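 note: exposure for twelve days from plating with re-dosing on DIV 5 and 9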
Summary of the method: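 Primary rat cortical neurons were cultured on PEI-coated MEA plates and exposed from plating through day 12, with compound renewed at medium changes on DIV 5 and 9. LDH activity was read spectrophotometrically; loss of signal versus DMSO indicates reduced viability.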

Measured: AC50

COCCOCCOCCOC
inactive: [1] | [2]

CC(=O)OCCC(C)C
inactive: [1] | [2]

CC(C)=CCC/C(C)=C\CO
inactive: [1] | [2]

C=CC(=C)CCC=C(C)C
inactive: [3] | [4]

Nc1cccc(N)c1
inactive: [2]

NC(=O)NO
not listed: [1] | [2] | [3] | [4] | [15] | [16] | [17]
inactive: all other assays above

CC(C)c1cccc(C(C)C)c1N1C(=O)c2ccc(O)cc2C1=O
inactive: [1] | [2]

CC[C@H](C)C(=O)O[C@H]1C[C@@H](C)C=C2C=C[C@H](C)[C@H](CC[C@@H]3C[C@@H](O)CC(=O)O3)[C@H]21
active: [5] 1760 nM | [6] 1910 nM | [7] 2900 nM | [9] 2900 nM | [10] 1980 nM | [11] 1560 nM | [15] 82500 nM | [12] 2550 nM | [14] 1770 nM | [16] 100000 nM | [17] 956 nM
inactive: [8] | [13]

CCOc1cccc(-n2cc(C(=O)N3CCN(c4cc(C(=O)O)c5ccccc5c4)CC3)nc2-c2ccc(C)cc2)c1
active: [15] 100000 nM | [16] 140000 nM

CCCC(=O)OCC
inactive: [3] | [4]

CCOCCOCCOCCO
inactive: [1] | [2]

CC1=CC(=O)CC(C)(C)C1
inactive: [1] | [2]

Nc1ccc(Nc2ccccc2)cc1
active: [2] 74600 nM
inactive: [1] | [3] | [4]

Cc1ccc(N)cc1O
inactive: [3] | [2] | [4]

COc1ccc(-n2nc(C(F)F)cc2-c2ccc(S(C)=O)cc2)cc1 (configuration not stated)
inactive: [7] | [8] | [9] | [10] | [13] | [14]
active: [5] 10000 nM | [6] 10000 nM | [11] 1980 nM | [12] 1980 nM | [17] 603 nM

COCCOc1cc2cc(C(=O)NC3CCN(C(C)C)CC3)n(CC(=O)Nc3ccc(Cl)cn3)c2cn1
inactive: [1] | [2]

O=c1[nH]c2ccc(S(=O)CCN3CCC(Cc4ccc(F)cc4)CC3)cc2o1 (configuration not stated)
inactive: [3] | [4]

CC(C)CCO
inactive: [3] | [2] | [4]

O=C1CCC(N2C(=O)c3ccccc3C2=O)C(=O)N1 (configuration not stated)
not listed: [1] | [2] | [3] | [4] | [15] | [16]
inactive: all other assays above

Clc1nc(Cl)c(Cl)c(Cl)c1Cl
active: [15] 14800 nM | [16] 920 nM

Oc1ccc2c(c1)-c1ccccc1C2
active: [2] 156000 nM
inactive: [1]
